Values joined by “and” are separate entries in the source; they are usually repeats but may differ in a detail not shown here. Equal values may be shown once. Screen size: about 5,500 compounds; about 2,000 (36%) were called active. About 18% were inconclusive and are not listed. No stated cut-off is given here; in the data, active means normalized growth mostly below about 0.91 (no sharp cut-off); inconclusive means no clear call, values can overlap the other calls; inactive means mostly above about 0.92. This is one part of the list.
Assay: chemical genetic growth profiling, strain panel (AID 1159580);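 further: tested at 20 µM; growth read once vehicle control cultures reached saturation at 30 °C; 1 = growth at the plate median or of vehicle wells; lower values mean less growth of the strain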
Details: S. cerevisiae deletion strains, growth OD

Measured: normalized growth

COC1C(O)C(O)C(O)[C@@H](O)C1O (some centres undefined)
inactive: locus YAL013W, strain DEP1, hits give low values 1.01 | locus YAL021C, strain ccr4, hits give low values 0.967 | locus YAL026C, strain drs2, hits give low values 0.978 | locus YAL030W, strain snc1, hits give low values 0.976 | locus YBL061C, strain skt5, hits give low values 0.971 | locus YBR009C, strain hhf1, hits give low values 0.98 | locus YBR021W, strain FUR4, hits give low values 1.03 | locus YBR023C, strain chs3, hits give low values 0.966 | locus YBR171W, strain sec66, hits give low values 0.978 | locus YBR229C, strain ROT2, hits give low values 1.01 | locus YBR231C, strain swc5, hits give low values 0.978 | locus YBR279W, strain paf1, hits give low values 0.982 | locus YCL011C, strain gbp2, hits give low values 0.976 | locus YCL016C, strain dcc1, hits give low values 0.968 | locus YCL029C, strain bik1, hits give low values 1.02 | locus YCL061C, strain MRC1, hits give low values 0.97 | locus YCL069W, strain vba3, hits give low values 0.98 | locus YCR088W, strain abp1, hits give low values 0.976 | locus YDL005C, strain med2, hits give low values 0.949 | locus YDL035C, strain GPR1, hits give low values 1.02 | locus YDL074C, strain BRE1, hits give low values 1.06 | locus YDL101C, strain DUN1, hits give low values 1.01 | locus YDL134C, strain PPH21, hits give low values 1 | locus YDL185W, strain tfp1, hits give low values 1.01 | locus YDL192W, strain arf1, hits give low values 1.03 | locus YDR001C, strain nth1, hits give low values 0.964 | locus YDR069C, strain doa4, hits give low values 0.981 | locus YDR101C, strain arx1, hits give low values 1.04 | locus YDR137W, strain rgp1, hits give low values 0.98 | locus YDR150W, strain NUM1, hits give low values 1.01 | locus YDR159W, strain sac3, hits give low values 1.06 | locus YDR162C, strain NBP2, hits give low values 1.01 | locus YDR195W, strain ref2 1.01 | locus YDR297W, strain sur2, hits give low values 0.977 | locus YDR318W, strain mcm21, hits give low values 1.02 | locus YDR334W, strain swr1, hits give low values 0.966 | locus YDR335W, strain msn5, hits give low values 0.972 | locus YDR388W, hits give low values 1.02 | locus YDR392W, strain spt3, hits give low values 0.909 | locus YDR502C, strain sam2, hits give low values 1.05 | locus YEL003W, strain gim4, hits give low values 0.974 | locus YEL037C, strain rad23, hits give low values 0.968 | locus YEL061C, strain CIN8 (second series), hits give low values 0.971 | locus YEL061C, strain CIN8, hits give low values 1.01 | locus YER015W, strain faa2, hits give low values 0.984 | locus YER016W, strain bim1, hits give low values 0.977 | locus YER110C, hits give low values 1.02 | locus YER111C, strain swi4, hits give low values 0.961 | locus YER155C, strain BEM2 (second series), hits give low values 0.971 | locus YER155C, strain BEM2, hits give low values 1.01 | locus YER167W, strain BCK2, hits give low values 1.01 | locus YFR010W, strain ubp6, hits give low values 0.951 | locus YGL078C, strain dbp3, hits give low values 1.02 | locus YGL086W, strain mad1, hits give low values 1.05 | locus YGL167C, strain pmr1, hits give low values 0.977 | locus YGL173C, strain kem1, hits give low values 0.964 | locus YGL227W, strain vid30, hits give low values 0.973 | locus YGL240W, strain doc1, hits give low values 1 | locus YGL248W, strain PDE1, hits give low values 1.01 | locus YGL253W, strain hxk2, hits give low values 0.966 | locus YGR078C, strain PAC10, hits give low values 1 | locus YGR135W, strain pre9, hits give low values 1.01 | locus YGR252W, strain gcn5, hits give low values 0.972 | locus YHR013C, strain ard1, hits give low values 0.948 | locus YHR027C, strain rpn1, hits give low values 0.999 | locus YHR030C, strain SLT2, hits give low values 0.999 and 0.933 | locus YHR079C, strain IRE1 (second series), hits give low values 1.03 | locus YHR079C, strain IRE1, hits give low values 0.925 | locus YHR094C, strain hxt1, hits give low values 1.04 | locus YHR129C, strain ARP1, hits give low values 1.01 | locus YHR142W, strain chs7, hits give low values 0.928 | locus YHR200W, strain rpn10, hits give low values 1.03 | locus YIL066C, strain RNR3, hits give low values 1.01 | locus YIL073C, strain SPO22, hits give low values 1.09 | locus YIL125W, strain kgd1, hits give low values 1.01 | locus YIR030C, strain dcg1, hits give low values 1.02 | locus YJL092W, strain hpr5, hits give low values 0.975 | locus YJL095W, strain BCK1 (second series), hits give low values 0.975 | locus YJL095W, strain BCK1, hits give low values 1 | locus YJL115W, strain asf1, hits give low values 0.971 | locus YJL129C, strain trk1, hits give low values 0.938 | locus YJL134W, strain LCB3, hits give low values 0.999 | locus YJL154C, strain vps35, hits give low values 0.964 | locus YJL164C, strain tpk1, hits give low values 0.974 | locus YJL166W, strain qcr8, hits give low values 0.98 | locus YJL168C, strain set2, hits give low values 1.02 | locus YJL187C, strain SWE1 (second series), hits give low values 1.01 | locus YJL187C, strain SWE1, hits give low values 0.977 | locus YJR043C, strain POL32, hits give low values 0.989

Reference: PubChem BioAssay AID1159580 (chemical genetic matrix, 2015)
